According to PubChem BioAssay (NCATS):

What follows are compounds tested against Nicotinamide N-methyltransferase (Homo sapiens) (UniProt P40261) (assay: Confirmatory Screen for Target Class Profiling of Small Molecule Inhibitors of Methyltransferases (AID 1745852)). Conditions: MTase-Glo luminescence, SAH detection, recombinant enzyme; measured here: NNMT max response; stronger effect = lower value.
Sequence of Nicotinamide N-methyltransferase (Homo sapiens) (P40261 whole entry, looked up): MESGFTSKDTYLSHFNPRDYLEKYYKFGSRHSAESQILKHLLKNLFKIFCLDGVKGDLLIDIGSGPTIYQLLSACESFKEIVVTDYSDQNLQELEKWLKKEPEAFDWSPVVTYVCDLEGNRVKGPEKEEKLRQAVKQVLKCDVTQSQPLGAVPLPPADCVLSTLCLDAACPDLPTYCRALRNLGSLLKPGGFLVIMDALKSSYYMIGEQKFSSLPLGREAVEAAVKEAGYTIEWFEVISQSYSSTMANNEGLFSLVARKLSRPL
With `CN1C(=O)C(c2ccccc2)CC12CCN(c1ccnc(N)n1)CC2` (stereo not drawn) the activity was 7.63%. `Cn1c(=O)n(C)c2cc(S(=O)(=O)N3CCN(C4CCCCC4)CC3)ccc21` showed an activity of -8.71%. In the case of `O=C1c2ccccc2C(=O)c2cc(S(=O)(=O)NCCO)ccc21`, the activity is reported as -0.735%. Work on `Cc1ccc2c(c1)c(-n1cccc1)c1n2CC(C)(C(=O)NCCC(C)C)N(Cc2cccnc2)C1=O` (stereo not drawn) yielded an activity of -51.8%. `Cn1cc2c3c(cccc31)CN(C(=O)c1ccccc1F)CC2` was tested, and the activity was -50.7%. With `Cc1ccccc1-c1[nH]nc2ncc(-c3c(C)noc3C)nc12` the activity was -31.8%. In the case of `Cc1ccc(NS(=O)(=O)c2ccc3c(c2)[C@H]2C=CC[C@H]2[C@@H](c2cccc(Cl)c2)N3)c(C)c1`, the activity is reported as -16.4%. `C1=C(c2nc(-c3ccncc3)cc3c2ccn3Cc2cccnc2)CCOC1` was tested, and the activity was -8.71%. `COc1ccccc1N1CCN(S(=O)(=O)c2cccc3c2C(=O)c2ccccc2C3=O)CC1` gave an activity of -1.31%. Work on `Cc1cc(C)c(NS(=O)(=O)c2ccc3c(c2)n(C)c(=O)n3C)c(C)c1` yielded an activity of -39.4%. `COc1ccc(-c2cc3nc4c(c(=O)n3[nH]2)CN(C(=O)CN(C)S(=O)(=O)c2cnc[nH]2)CC4)cc1` was tested, and the activity was -27.5%. Work on `Cc1ccc(C(=O)O)c2c1N[C@H](c1cccc(Cl)c1)C1CC=CC21` (stereo partly drawn) yielded an activity of 3.29%. Work on `CCCC1c2cccn2CCN1C(=O)Nc1cc(Cl)ccc1C` (stereo not drawn) yielded an activity of -4.96%. With `COc1ccc(CN2C(=O)c3cc4ccccc4n3CC2(C)C(=O)NCc2ccccc2)cc1OC` (stereo not drawn) the activity was -57.8%. Work on `COc1cccc(CNC(=O)c2sc(=S)n3c2[nH]c(=O)c2cc4c(cc23)OCO4)c1` yielded an activity of -43.7%. Work on `CCc1ccc(NS(=O)(=O)c2ccc3c(c2)n(C)c(=O)n3C)cc1` yielded an activity of -40.6%. `COc1ccc(CC(=O)Nc2ccc3ncnc(N4CCCC4)c3c2)c(Cl)c1` was tested, and the activity was -30.7%. `CC1CC(C)CN(S(=O)(=O)c2ccc3c(c2)oc(=O)n3CC(=O)Nc2cccc(F)c2)C1` (stereo not drawn) was tested, and the activity was -0.567%. `CCCCN1C(=O)c2cc(C(=O)Nc3cc(C)cc(C)c3)nn2CC1(C)C(=O)NC1CCCC1` (stereo not drawn) showed an activity of 1.44%. With `COc1ccc(S(=O)(=O)N2CCC(n3c(=O)[nH]c4ccccc43)CC2)cc1` the activity was -15.3%. With `COC(=O)[C@@H]1Cc2ncn(Cc3ccc(Cl)cc3)c2CN1CCCc1ccccc1` the activity was -17%. With `FC(F)(F)c1ccnc(N2CC[C@H](c3nnc(-c4ccncc4)o3)C2)n1` the activity was -59.3%. `Cc1cnc(CCNC(=O)c2cccs2)n1C1CCC1` was tested, and the activity was 8.96%. In the case of `Cc1nc2cccnc2n1CC1CCCN(S(=O)(=O)c2ccc3c(c2)OCCO3)C1` (stereo not drawn), the activity is reported as -4.66%. Compound `CCCn1c(=O)c2ccccc2n2c(=O)n(CC(=O)c3cccc(Cl)c3)nc12` has an activity of -46.1%. `O=C(CCc1nnc2n(CCc3ccccc3)c(=O)c3ccccc3n12)NCCCN1CCCCC1` showed an activity of 0.418%. For `CC(C)CCNC(=O)c1ccc2c(=O)[nH]c3c(C(=O)NC4CCCC4)sc(=S)n3c2c1`, the activity was -45.4%. `CC(C)CCn1c(=O)c2ccccc2n2c(CCC(=O)N3CCN(c4cccc(Cl)c4)CC3)nnc12` showed an activity of -55.2%. `COc1ccc(-c2[nH]nc3ncc(C(=O)N4CCC(c5ccccc5)CC4)nc23)c(C)c1` was tested, and the activity was -23.9%. For `O=C(c1ccc(C2CCCNC2)cc1)N1CCN(c2ccncc2)CC1` (stereo not drawn), the activity was -3.55%. `O=C(NCc1ccc(Cl)cc1)c1ccc2c(=O)nc3c(-c4ccccc4F)n[nH]n3c2c1` was tested, and the activity was -14.9%. For `CCNc1nc2c(s1)C(c1cccc(F)c1)CC(=O)N2` (stereo not drawn), the activity was -25%. Compound `COc1cccc(NC(=O)Cn2c(=O)oc3cc(S(=O)(=O)N4CCCCC4C)ccc32)c1` (stereo not drawn) has an activity of -2.27%. `CC(C)CCNC(=O)c1ccc2c(=O)[nH]c3c(C(=O)NC(C)C)sc(=S)n3c2c1` gave an activity of -37.9%. For `c1ccc(CCN2CCNc3cc(NCc4cccnc4)ncc3C2)cc1`, the activity was -5.35%. Work on `COc1ccc(-c2n[nH]n3c2nc(=O)c2ccc(C(=O)NCc4ccc(OC)c(OC)c4)cc23)cc1` yielded an activity of 0.962%. For `COc1ccc(CCNc2nc3c(-c4cccc(F)c4)nnn3c3ccccc23)cc1OC`, the activity was -5.65%. `O=C(O)c1ccc2c(c1)C1C=CCC1C(c1cccc(F)c1)N2` (stereo not drawn) showed an activity of 0.825%. Compound `CCCN1CCn2c3c(c4cc(OC)ccc42)CCN=C31` has an activity of -6.4%.

Each compound was assayed against Phenylethanolamine N-methyltransferase (Homo sapiens) (UniProt P11086) in the same assay as above. Conditions: MTase-Glo luminescence, SAH detection, recombinant enzyme; measured here: PNMT max response; stronger effect = lower value.
Sequence of Phenylethanolamine N-methyltransferase (Homo sapiens) (P11086 whole entry, looked up): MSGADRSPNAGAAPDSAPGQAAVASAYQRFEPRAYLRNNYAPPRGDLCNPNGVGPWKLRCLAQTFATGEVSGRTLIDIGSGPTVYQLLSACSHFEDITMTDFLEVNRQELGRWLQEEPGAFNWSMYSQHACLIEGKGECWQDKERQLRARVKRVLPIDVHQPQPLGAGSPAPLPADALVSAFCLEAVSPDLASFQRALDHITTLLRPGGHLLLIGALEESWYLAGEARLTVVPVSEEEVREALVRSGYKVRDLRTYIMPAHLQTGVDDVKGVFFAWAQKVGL
`CN1C(=O)C(c2ccccc2)CC12CCN(c1ccnc(N)n1)CC2` (stereo not drawn) showed an activity of 10.4%. `Cn1c(=O)n(C)c2cc(S(=O)(=O)N3CCN(C4CCCCC4)CC3)ccc21` showed an activity of -5.99%. In the case of `O=C1c2ccccc2C(=O)c2cc(S(=O)(=O)NCCO)ccc21`, the activity is reported as -29.7%. `Cc1ccc2c(c1)c(-n1cccc1)c1n2CC(C)(C(=O)NCCC(C)C)N(Cc2cccnc2)C1=O` (stereo not drawn) gave an activity of 0%. Work on `Cn1cc2c3c(cccc31)CN(C(=O)c1ccccc1F)CC2` yielded an activity of -0.857%. Work on `Cc1ccccc1-c1[nH]nc2ncc(-c3c(C)noc3C)nc12` yielded an activity of -28.1%. Compound `Cc1ccc(NS(=O)(=O)c2ccc3c(c2)[C@H]2C=CC[C@H]2[C@@H](c2cccc(Cl)c2)N3)c(C)c1` has an activity of -18.5%. In the case of `C1=C(c2nc(-c3ccncc3)cc3c2ccn3Cc2cccnc2)CCOC1`, the activity is reported as -24.5%. `COc1ccccc1N1CCN(S(=O)(=O)c2cccc3c2C(=O)c2ccccc2C3=O)CC1` gave an activity of -8.85%. `Cc1cc(C)c(NS(=O)(=O)c2ccc3c(c2)n(C)c(=O)n3C)c(C)c1` showed an activity of 0.178%. For `COc1ccc(-c2cc3nc4c(c(=O)n3[nH]2)CN(C(=O)CN(C)S(=O)(=O)c2cnc[nH]2)CC4)cc1`, the activity was -19.5%. With `Cc1ccc(C(=O)O)c2c1N[C@H](c1cccc(Cl)c1)C1CC=CC21` (stereo partly drawn) the activity was 2.81%. `CCCC1c2cccn2CCN1C(=O)Nc1cc(Cl)ccc1C` (stereo not drawn) was tested, and the activity was -0.621%. `COc1ccc(CN2C(=O)c3cc4ccccc4n3CC2(C)C(=O)NCc2ccccc2)cc1OC` (stereo not drawn) showed an activity of 1.95%. `COc1cccc(CNC(=O)c2sc(=S)n3c2[nH]c(=O)c2cc4c(cc23)OCO4)c1` gave an activity of -28%. Work on `CCc1ccc(NS(=O)(=O)c2ccc3c(c2)n(C)c(=O)n3C)cc1` yielded an activity of -1.22%. `COc1ccc(CC(=O)Nc2ccc3ncnc(N4CCCC4)c3c2)c(Cl)c1` showed an activity of -8.25%. Work on `CC1CC(C)CN(S(=O)(=O)c2ccc3c(c2)oc(=O)n3CC(=O)Nc2cccc(F)c2)C1` (stereo not drawn) yielded an activity of -52.9%. `CCCCN1C(=O)c2cc(C(=O)Nc3cc(C)cc(C)c3)nn2CC1(C)C(=O)NC1CCCC1` (stereo not drawn) was tested, and the activity was -4.22%. With `COc1ccc(S(=O)(=O)N2CCC(n3c(=O)[nH]c4ccccc43)CC2)cc1` the activity was -23.9%. With `COC(=O)[C@@H]1Cc2ncn(Cc3ccc(Cl)cc3)c2CN1CCCc1ccccc1` the activity was -1.27%. In the case of `FC(F)(F)c1ccnc(N2CC[C@H](c3nnc(-c4ccncc4)o3)C2)n1`, the activity is reported as 3.21%. `Cc1cnc(CCNC(=O)c2cccs2)n1C1CCC1` showed an activity of 6.31%. For `Cc1nc2cccnc2n1CC1CCCN(S(=O)(=O)c2ccc3c(c2)OCCO3)C1` (stereo not drawn), the activity was -0.0682%. `CCCn1c(=O)c2ccccc2n2c(=O)n(CC(=O)c3cccc(Cl)c3)nc12` showed an activity of -9.61%. `O=C(CCc1nnc2n(CCc3ccccc3)c(=O)c3ccccc3n12)NCCCN1CCCCC1` showed an activity of 0.873%. `CC(C)CCNC(=O)c1ccc2c(=O)[nH]c3c(C(=O)NC4CCCC4)sc(=S)n3c2c1` gave an activity of -38.7%. `CC(C)CCn1c(=O)c2ccccc2n2c(CCC(=O)N3CCN(c4cccc(Cl)c4)CC3)nnc12` gave an activity of -8.01%. `COc1ccc(-c2[nH]nc3ncc(C(=O)N4CCC(c5ccccc5)CC4)nc23)c(C)c1` was tested, and the activity was -53.6%. In the case of `O=C(c1ccc(C2CCCNC2)cc1)N1CCN(c2ccncc2)CC1` (stereo not drawn), the activity is reported as 3.06%. Work on `O=C(NCc1ccc(Cl)cc1)c1ccc2c(=O)nc3c(-c4ccccc4F)n[nH]n3c2c1` yielded an activity of -19.4%. `CCNc1nc2c(s1)C(c1cccc(F)c1)CC(=O)N2` (stereo not drawn) was tested, and the activity was -19.2%. With `COc1cccc(NC(=O)Cn2c(=O)oc3cc(S(=O)(=O)N4CCCCC4C)ccc32)c1` (stereo not drawn) the activity was -70.8%. For `CC(C)CCNC(=O)c1ccc2c(=O)[nH]c3c(C(=O)NC(C)C)sc(=S)n3c2c1`, the activity was -33.6%. `c1ccc(CCN2CCNc3cc(NCc4cccnc4)ncc3C2)cc1` gave an activity of -6.38%. Work on `COc1ccc(-c2n[nH]n3c2nc(=O)c2ccc(C(=O)NCc4ccc(OC)c(OC)c4)cc23)cc1` yielded an activity of 0.793%. For `COc1ccc(CCNc2nc3c(-c4cccc(F)c4)nnn3c3ccccc23)cc1OC`, the activity was -3.23%. Work on `O=C(O)c1ccc2c(c1)C1C=CCC1C(c1cccc(F)c1)N2` (stereo not drawn) yielded an activity of -2.83%. Compound `CCCN1CCn2c3c(c4cc(OC)ccc42)CCN=C31` has an activity of -5.52%.
